CHRM1 antagonist = human M1 muscarinic receptor antagonists, primary screen, CHO-K1 cells, Fluo-8 calcium fluorescence, 1536-well | Muscarinic acetylcholine receptor M1 (Homo sapiens), P11229 | 360,000 tested, 1.3% active | inhibition, % at 3 µM | CHO-K1 hM1, ACh EC80 antagonist | AID 588852, 2011;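 active means percent inhibition above its own plate's cutoff, namely the mean of that plate's compound wells plus 3 SD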;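 further: peak over basal fluorescence ratio during 140 s after agonist addition; 0% = ACh EC80 plus DMSO and 100% = DMSO alone without agonist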
Target sequence (P11229 whole entry, looked up): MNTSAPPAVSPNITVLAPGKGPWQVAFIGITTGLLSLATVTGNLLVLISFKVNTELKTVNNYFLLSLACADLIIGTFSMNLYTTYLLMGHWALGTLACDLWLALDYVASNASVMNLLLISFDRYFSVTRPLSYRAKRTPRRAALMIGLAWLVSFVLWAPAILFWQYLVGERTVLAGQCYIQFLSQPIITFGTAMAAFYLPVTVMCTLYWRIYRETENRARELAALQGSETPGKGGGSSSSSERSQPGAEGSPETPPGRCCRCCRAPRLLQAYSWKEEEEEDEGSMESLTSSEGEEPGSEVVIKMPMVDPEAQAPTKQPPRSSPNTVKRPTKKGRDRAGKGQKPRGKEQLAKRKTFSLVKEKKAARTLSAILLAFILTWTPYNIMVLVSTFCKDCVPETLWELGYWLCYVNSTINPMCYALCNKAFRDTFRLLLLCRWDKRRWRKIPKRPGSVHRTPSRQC
CHRM1 agonist = human M1 muscarinic receptor agonists, primary screen, Fluo-8 calcium fluorescence, CHO-K1 cells, HTS | activation, % at 3 µM | Muscarinic acetylcholine receptor M1 (Homo sapiens), P11229 | 360,000 tested, 0.33% active | CHO-K1 hM1, agonist mode; 0% DMSO, 100% acetylcholine EC100;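 active means activation above the run's mean compound activation plus 3 SD, cut at about 16% in these data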;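 further: peak over basal fluorescence ratio within a 140 s kinetic read after compound addition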
M1 PAM parental = nonselective calcium activators in parental CHO-K1 cells, primary screen, counter-screen for M1 PAM project, cell-based, Fluo-8 calcium fluorescence, full deck, 1536-well; activation, % at 3 µM; ATP EC20; 0% at ATP EC20, 100% at ATP max; 360,000 tested, 0.02% active;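 active means activation above the run cutoff, the mean activation of all test compounds plus 3 SD, cut at about 40% in these data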;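 further: peak over basal fluorescence ratio in a 140 s read after ATP addition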
CHRM1 PAM = human M1 muscarinic receptor positive allosteric modulators, primary screen, CHO-K1 cells, Fluo-8 calcium fluorescence, 1536-well. 360,000 tested, 0.088% active. activation, % at 3 µM. CHO-K1 hM1, ACh EC20; 0% = ACh EC20, 100% = maximal ACh. AID 588819, 2011; in the data active means activation above about 19%, passing the limit was not always enough
CHO-K1 Ca ag = counter-screen for M1 agonists: effect in parental CHO-K1 cells. AID 602248, 2012. Fluo-8 calcium fluorescence; scaled to maximal ATP response, vehicle zero. 360,000 tested, 0.48% active. activation, % at 3 µM; in the data active means activation above about 15%;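 further: untransfected CHO-K1 host cells lacking M1 receptor as counterscreen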
CHO-K1 Ca antag = nonselective inhibitor or artifact in parental CHO-K1 cells; 360,000 tested, 0.6% active; inhibition, % at 3 µM; ATP-induced calcium, Fluo-8 fluorescence;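 active means inhibition above a per-plate cutoff, the plate's mean sample inhibition plus 3 SD, cut at about 24% in these data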;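 further: 0% = DMSO plus EC80 ATP and 100% = DMSO alone without ATP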
* = called active by the depositor. Sampled rows, rich in hits. Any-hit rate of the full collection: about 2.4%.

SMILES | CHRM1 antagonist | CHRM1 agonist | M1 PAM parental | CHRM1 PAM | CHO-K1 Ca ag | CHO-K1 Ca antag
O=C1NC(=O)N(c2cccc(Cl)c2)C(=O)/C1=C\c1ccc(Sc2nc3ccccc3[nH]2)o1 | 9 | 24* | -2 | -13 | 27* | 12
COc1ccc(C(=O)C2CCCN(C3CSCCSC3)C2)cc1OC (configuration not stated) | 97* | -7 | 22 | -26 | 1 | -16
N#CC(C#N)=NNc1ccc(-n2ccc(C(F)(F)F)n2)cc1 | 31 | 9 | -3 | -7 | 15 | 22
COc1ccc(OCC#CCN2CCCCCC2)cc1 | 7 | -10 | 8 | -16 | 0 | -1
O=C(Nc1ccccc1)NC1CC2CCC(C1)N2 (configuration not stated) | 31* | -5 | 8 | -17 | 0 | -1
O=C1NC(=O)N(c2ccccc2)C(=O)/C1=C/c1ccc(Sc2ccccc2)o1 | 5 | -4 | 9 | 8 | 9 | -5
O=C(c1cc(F)ccc1F)C1CCCN(CCCc2ccccc2)C1 (configuration not stated) | 36* | -9 | -2 | -26 | 0 | 4
O=C(COC(=O)Cc1ccccc1)NC12CC3CC(CC(C3)C1)C2 | -21 | -1 | -1 | 2 | 0 | -3
O=C(c1cc(F)ccc1F)C1CCCN(Cc2cccc(Cl)c2)C1 (configuration not stated) | 20 | -5 | -13 | -8 | 0 | -8
O=[N+]([O-])c1ccc(-[n+]2c(-c3ccccc3)cc(-c3ccccc3)cc2-c2ccccc2)cc1 | 36* | -11 | 12 | -20 | 0 | -5
C=C1N2CCC(CC2)C1(O)c1ccc(C)c(C)c1 (configuration not stated) | 72* | -4 | -17 | -22 | 0 | 6
CCOC(=O)c1c(C)n(Cc2ccccc2)c2ccc(OCC(O)CNC(C)(C)C)cc12 (configuration not stated) | -17 | -4 | 18 | 17 | 6 | -9
COc1cc(/C=C/[N+](=O)[O-])ccc1O | 7 | -2 | -11 | 2 | 0 | 0
O=C(c1c[nH]cc1-c1ccccc1)c1cccc2ccccc12 | -1 | -4 | 0 | 2 | 1 | 12
Oc1ccc(-[n+]2c(-c3ccccc3)cc(-c3ccccc3)cc2-c2ccccc2)cc1 | 18 | -11 | 7 | -16 | 0 | -1
CCOC(=O)c1cc(CC)sc1/N=C/C1C(=O)NC(=S)NC1=O | -8 | -5 | -1 | 4 | 0 | 0
O=C(c1ccc(Cl)cc1)C1CCCN(C2CCSCC2)C1 (configuration not stated) | 61* | -12 | 27 | -31 | 2 | -17
Cc1ccc(OCC(=O)N2CCN(Cc3ccc4c(c3)OCO4)CC2)cc1 | -4 | -12 | -18 | 5 | 0 | 30*
CN(C)c1ccc(/C=C/C=C/c2sc3ccccc3[n+]2C)cc1 | 14 | -4 | 3 | 5 | 12 | 16
O=C(c1cc(S(=O)(=O)N2CCCCC2)ccc1F)N1CCC2(CC1)OCCO2 | -15 | 0 | 7 | 11 | 1 | -17
COc1cc(C(O)CN)ccc1O (configuration not stated) | -27 | -3 | 8 | -1 | 0 | -3
Clc1ccc(C[n+]2c(-c3ccccc3)cc(-c3ccccc3)cc2-c2ccccc2)cc1 | 36* | -6 | -1 | -14 | 5 | 8
Cc1nn(Cc2ccccc2)c(Cl)c1C(=O)O | -8 | -3 | 19 | 9 | 1 | -12
C[N+](C)(C)c1ccccc1 | -17 | 39* | 18 | -13 | 0 | -2
Cc1cc(-c2ccccc2)cc(-c2ccccc2)[n+]1CCc1ccccc1 | 60* | -10 | 12 | -25 | 1 | 12
SMILES | CHRM1 antagonist | CHRM1 agonist | M1 PAM parental | CHRM1 PAM | CHO-K1 Ca ag | CHO-K1 Ca antag
NC(=O)c1ccsc1NC(=O)COC(=O)Cc1ccccc1 | 11 | 3 | -7 | -6 | 11 | 25*
O=C(C1CCN(c2nc3ccc(Br)cc3s2)CC1)N1CCC2(CC1)OCCO2 | 59* | -2 | 6 | -23 | 2 | -1
Cc1nn(Cc2ccccc2Cl)c(Cl)c1C(=O)O | 36* | -4 | 6 | 2 | 0 | -10
C[C@](N)(CCP(=O)(O)O)C(=O)O | -21 | -2 | -11 | 2 | 0 | 25*
COc1cc(CN2CC=C(c3ccc(F)cc3)CC2)cc(OC)c1 | 31* | -10 | -7 | -25 | 1 | -2
O=C1CC(c2cccnc2)=NN1c1ccc(Cl)cc1Cl | -9 | -3 | 3 | 4 | 1 | 0
CN(C)C1(CNC(=O)c2ccc(NS(=O)(=O)c3ccc(Cl)c(Cl)c3)cc2)CCCCC1 | -12 | -8 | 3 | 12 | 1 | -12
Cc1ccc2nc(N3CCC(C(=O)N4CCC5(CC4)OCCO5)CC3)sc2c1 | 1 | -6 | -3 | -1 | 1 | -2
CCN(CC)c1ccc(/C=C/[N+](=O)[O-])cc1 | 53* | 70* | -2 | -8 | 60* | 31*
Cc1cc(OCC(=O)OC(C)C)c2c3c(c(=O)oc2c1)CCCC3 | 2 | -1 | 12 | 1 | 0 | -2
COc1cc2c(cc1O)C[C@H]1NCCc3cc4c(c-2c31)OCO4 | 0 | -8 | 10 | 9 | 1 | -8
N#CC(CCN1CCOCC1)(c1ccccc1)c1ccccc1 | 41* | -6 | 13 | -20 | 1 | -11
Cc1cc(C)n(-c2ccc(NN=C(C#N)C#N)cc2)n1 | 16 | 9 | -1 | -9 | 21* | 14
Cc1ccc(C(C)C)c(OCC#CCN2CCCC2)c1 | 90* | -6 | 22 | -22 | 3 | -13
CC[n+]1c(/C=C/N(C)c2ccccc2)sc2ccc(Cl)cc21 | 64* | -7 | 6 | -33 | -1 | 3
CCc1ccc2nc(N3CCC(C(=O)N4CCC5(CC4)OCCO5)CC3)sc2c1 | 41* | -8 | 7 | -26 | 3 | 11
O=c1cccc2n1CC1CC2CN(S(=O)(=O)c2cc(Cl)ccc2Cl)C1 (configuration not stated) | -12 | -3 | 19 | 7 | 2 | -4
C=CCn1c(O)c(/C=N/NC(=O)CCCC)c(=O)[nH]c1=S | 0 | -3 | -9 | 4 | 0 | 0
O=C1NC(=O)N(c2ccccc2F)C(=O)/C1=C/c1ccc(Sc2nc3ccccc3[nH]2)o1 | 10 | 17* | -13 | -9 | 16* | 15
CC[n+]1c(/C=C/C=C/c2ccc(N(C)C)cc2)sc2ccccc21 | 69* | 3 | -9 | -23 | 12 | 34*
S=P(N1CCOCC1)(N1CC1)N1CC1 | 6 | 0 | -16 | -2 | 0 | -6
